Hit rate of the full screen: of about 310,000 compounds, about 1,200 (0.39%) were called active. How the calls were made is not given here. These entries were drawn from the full list. Potency and affinity values are given separately.
These compounds were tested against Large T antigen (Simian virus 40) (UniProt P03070) (assay: SV40 large T antigen inhibitors, biochemical (AID 1903)). Details: SV40 large T antigen ATPase/helicase inhibition assay; at 20 µM; active compounds read high.
Chain of Large T antigen (Simian virus 40) (P03070 whole entry, looked up): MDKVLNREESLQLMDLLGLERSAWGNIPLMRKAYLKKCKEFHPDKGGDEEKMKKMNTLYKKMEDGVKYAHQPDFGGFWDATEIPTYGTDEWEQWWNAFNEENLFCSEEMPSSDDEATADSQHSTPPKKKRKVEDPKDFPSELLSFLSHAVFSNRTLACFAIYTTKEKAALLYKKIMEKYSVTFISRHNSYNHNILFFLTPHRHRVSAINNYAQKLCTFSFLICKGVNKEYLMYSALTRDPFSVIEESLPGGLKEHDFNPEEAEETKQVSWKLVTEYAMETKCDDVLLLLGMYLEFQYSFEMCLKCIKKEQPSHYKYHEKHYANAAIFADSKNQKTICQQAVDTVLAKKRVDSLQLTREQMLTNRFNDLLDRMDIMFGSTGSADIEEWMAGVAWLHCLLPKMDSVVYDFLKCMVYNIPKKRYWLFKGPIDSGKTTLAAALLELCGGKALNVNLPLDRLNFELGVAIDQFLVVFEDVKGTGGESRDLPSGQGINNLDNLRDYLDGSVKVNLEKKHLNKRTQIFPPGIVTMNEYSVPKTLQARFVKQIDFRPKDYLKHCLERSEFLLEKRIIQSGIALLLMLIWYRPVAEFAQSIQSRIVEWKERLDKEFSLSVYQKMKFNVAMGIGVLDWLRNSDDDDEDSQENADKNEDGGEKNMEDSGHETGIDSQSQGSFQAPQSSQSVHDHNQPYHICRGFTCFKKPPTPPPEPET

inhibition, inactive:
O=C1NC(=O)/C(=C/c2ccccc2Cl)N1 2.2%
O=C1Nc2ccccc2/C1=C/c1ccccc1Cl 4.98%
O=C1CCC(C(=O)OCC(=O)c2ccccc2)N1 (configuration not stated) -3.04%
Cc1ccc([C@@H]2[C@@H]3C(=O)N(C)C(=O)[C@@H]3[C@]3(C)C(=O)N(Cc4ccccn4)CC(=O)N23)o1 21.8%
CC1=Nc2cccc3cccc(c23)N1 14.5%
CC(C)C1=Nc2cccc3cccc(c23)N1 31.8%
NS(=O)(=O)c1ccc(CNS(=O)(=O)c2ccc3ccccc3c2)cc1 8.92%
O=S1(=O)N=C(N(CCO)/N=C/c2ccccc2)c2ccccc21 -0.93%
O=C(O)CCCc1ccc2c(c1)CCc1ccccc1-2 4.11%
CC(=O)Nc1ccc2c(c1)CCc1ccccc1-2 2.87%
CCCCNC(=S)NNC(=O)c1c(Cl)c(C)nn1C 13.2%
CC1=NN(c2ccc(Br)cc2)C(=O)/C1=C/c1ccc(-c2ccccc2C(=O)O)o1 33.3%
COC(=O)c1ccccc1-c1ccc(/C=C2\C(=O)N(c3ccccc3)N=C2c2ccccc2)o1 -14%
CCN1C(=O)/C(=C\c2ccc(-c3ccc([N+](=O)[O-])cc3OC)o2)SC1=Nc1cccc(C(=O)O)c1 13.7%
CCSC1=N/C(=C\c2ccc(-c3ccccc3[N+](=O)[O-])o2)C(=O)S1 45.4%
Cc1ccc(C(=O)/C=C/c2ccc(-c3ccccc3[N+](=O)[O-])o2)cc1 -1.93%
COc1ccc(OC)c(CNc2ccc([N+](=O)[O-])cc2C)c1 -3.94%
COc1ccc(Br)cc1S(=O)(=O)n1c([N+](=O)[O-])cnc1C -1.15%
C=CCn1cccc(C(=O)Nc2ccc(C)c(C)c2)c1=O 10.4%
Cc1ccc(CNC(=O)COC(=O)Cc2ccc(-c3ccccc3)cc2)cc1 1.94%
CCc1nnc(NC(=O)CCN2C(=O)C3CCCCC3C2=O)s1 (configuration not stated) 8.24%
CCOC(=O)C(C)Sc1nc2c(c(=O)[nH]c(=O)n2C)n1C/C=C(/C)Cl (configuration not stated) 0.445%
CC(=O)Oc1ccc2oc(/C=C/N(C)C)c([N+](=O)[O-])c2c1 13%
CN(C)/C=C/c1oc2ccc(O)cc2c1[N+](=O)[O-] 32%
OC(COc1ccc(CNCCc2ccccc2F)cc1)CN1CCCCC1 (configuration not stated) 5.86%
COCCNC(=S)N/N=C(\C)c1ccc(OC)cc1 13.8%
COCCNC(=S)N/N=C(\C)c1ccc(OC(F)F)cc1 21.1%

Source: PubChem BioAssay AID1903 (Southern Research Specialized Biocontainment Screening …, 2009)
